# Results from the supplement of paper PMC6555819.
# System: VDR:RXRa (NR concentration 270 nM, RXRa partner concentration 90 nM)
# Assay: PBM binding z-score (relative to random genomic background probes); higher = stronger binding; sequences stand for … in GC…GCGATTGACAGCGTAGAATGAAGG
# Experimental: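 Protein-binding microarray (Agilent 4x180K custom design, double-stranded 60-nt probes: 5' GC cap, 34-nt variable region, 24-nt constant primer region; full probe sequence given). Purified or IVT nuclear receptor:RXRα heterodimers (3:1 NR:RXRα, mostly 270:90 nM) or homodimers were incubated for 1 h in PBS with 2% milk and no ligand, then detected with Alexa488 antibodies. Fluorescence from o1-orientation probes (~5 replicates averaged) was converted to z-scores against 500 random hg19 background probes. Variable regions are seed direct-repeat (DR0–DR5) sites, all their single-nucleotide variants and half-site ablations.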
row,Sequence,PBM binding z-score
1,TCGAGTAGATTACCAATGGGGCATTCAGCTTTCT,-0.414
2,ACTCGGAAGACAAAGGTCAGAGCTACGCCAGTGA,2.63
3,ATCTCTAGGTAAGACTCCGTTCAGTGAAGAACGC,0.0228
4,AGAACGAGCGCACGCTGAGTTGATAGCAGAGTAG,-0.801
5,TCTTCTAGGTCAGTTGGTCAGCTAACGAGCTGCC,1.3
6,TCTAGTTGGGCACGGAGGTCACACACGACGGGTA,4.08
7,TCTAGTTGGTCACGGAGGTCACCCACGACGGGTA,5.63
8,CCGACCGGGGCAGAAAGGTTACCATACCATCCGG,1.5
9,CCTAGCAGGCCAATCTGGGTCACTTAAGGCTTGA,0.526
10,ATCGAAAGGTCGGCGAGGTGAGTATACACCGTTT,4.48
11,GCAACGAGGGCAAGTTGATAGCAGAGTTTGATGG,0.955
12,ATCTCTAGGTAAAGATAGTTCAGTGAGTGCAAAT,5.05
13,GCGACTGGGGCATCAGCAGGTTACCATTACTTAA,-0.244
14,TCTAGTTGGTCAAAAGTCACACACTCGAAATGCG,1.21
15,ACTATTAGTTGAGACGAGGGCACCCGATAGGTTG,0.529
16,TAGCCTAGGTCATTCAGGAGCCAGTATAGAAAGC,2.21
17,TCTCGGAGGACACGAAGGTCAGAACTTTCCAGAG,2.18
18,TAGCCTAGGTCATTGGGCCAGTATCGTACGCATC,2.37
19,CCGACTGGGGCATAAGGATACCATAAGCCAGCCC,-0.657
20,TTACCAAGGTGAAGGTCGTAGATCCCTCTGTAGA,0.681

row,Sequence,PBM binding z-score
1,TAAGACAGGTGAAGGTAACTCAGGTACGCAGTCG,0.46
2,TATAGTTGGTCAAAGGTCACACACTCGAAATGCG,5.53
3,CAAACTAGGTCACGAAAGATCAAAGTCGAATGAC,3.03
4,CAAACTAGGTCACCGGAAGTTCAAAGTCCGCATG,6.24
5,GGAACGAGGGCAAAGTTGATCGCATCTGTCGACG,1.1
6,ATACCAAGTTGATCGTGAGGTCGTTGATACTAAC,2.68
7,ATCGAAAGGTAGAGGTGAGTATAGAGAAAGGGAA,0.0851
8,TAGCCTACGTCAGATCGGGCCAGTATACGCTATA,-0.713
9,CCTAGTTGGTCAGGAGGTTACACACCGGATATGA,0.869
10,ACTAGGAGGCCAAGGGTCACTCAAGATTAGTCCG,2.98
11,TGGCCTAGGTCATTGGGCCAGTATAGTACGCATC,1.87
12,CCTAGCAGGCCAATCTGGGTTACTCAAGGCTTGA,-0.43
13,TCGCGGAGGACACGAAGGTCAGAGCTTTCCAGAG,2.1
14,CGTCCAAGGTCAATGCTAGGACAGTGAAAGCATT,3.83
15,TCGAGTAGGTTAGGGGCCTTCAGAATGGCGTCGA,-0.482
16,CAAACTAGGTCAAGATGTCAAAGTCCGCTTCCCG,2.2
17,TCTTGGAGGACACGAAGGTCAGAGCTTTCCAGAG,2.35
18,AGTCGAAGTTCAGGACGAGGTAACGTAAAGCACG,1.15
19,CTCGAAAGGTCGTGCTCAGGTAAGTATACCAAAC,3.36
20,ATGTCTAGGTAAAGTTCAGTGAAAGATCGATAGA,1.8
